Screens (PubChem)
Sampled rows, rich in hits. Any-hit rate of the full collection: about 18%.
GCN5L2 inh – qHTS Assay for Inhibitors of GCN5L2; GCN5L2 HAT assay, ThioGlo1 CoA-SH fluorescence; hit rate 0.21% among 390,000; Potency, µM (highest dose often 58.9 µM), for inactives: top-dose activity change, negative = inhibition, usual class: inhibitors; Histone acetyltransferase KAT2A (Homo sapiens), Q92830
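Titration-based screen in which CoA formation is detected via maleimide probe ThioGlo1 (50uM) turning fluorescent on thiol reaction; substrates H3(1-25) 75uM and acetyl-CoA 70uM, GCN5L2 20nM, 20 min incubation at room temperature.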
DT40 TDP1 no CPT – qHTS for Inhibitors of human tyrosyl-DNA phosphodiesterase 1 (TDP1): qHTS in cells in absence of CPT; DT40 Tdp1-/- hTDP1 cells, no CPT, ATP luminescence, 48 h; Potency, µM (series often up to 46.2 µM), for inactives: at the highest dose activity change, negative = growth inhibition, actives largely listed as inhibitors; hit rate 15% among 420,000; AID 686978, 2013; note: nearly all actives have a fitted effect of over 55% in size
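Growth of hTDP1-complemented DT40 Tdp1-knockout cells is measured by ATP luminescence after at least 48 hr compound exposure at 37 °C, with DMSO substituting for the 20 nM CPT used in the parallel screen.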
TDP1 inh – qHTS Assay for Inhibitors of Tyrosyl-DNA Phosphodiesterase (TDP1) | Tyrosyl-DNA phosphodiesterase 1 (Homo sapiens), Q9NUW8 | hit rate 0.28% among 350,000 | AID 485290, 2010 | recombinant TDP1, AlphaScreen DNA substrate cleavage | Potency, µM (titrated, usually from 130 µM), for inactives: at the top dose activity change, negative = inhibition, hits mostly inhibitors; note: nearly all actives have a fitted effect of over 40% in size
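Compounds were preincubated with Tdp1 (1 nM final) for 15 min at room temperature before substrate (15 nM final) started a 5 min reaction; beads (10 ug/ml final) were then added for 10 min before AlphaScreen detection.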
TDP1 cell CPT – qHTS for Inhibitors of human tyrosyl-DNA phosphodiesterase 1 (TDP1): qHTS in cells in presence of CPT | AID 686979, 2013 | chicken DT40 Tdp1-/-;hTDP1 cells + 20 nM CPT, ATP luminescence, 48 h | Potency, µM (titrated, usually from 46.2 µM), for inactives: at the top dose activity change, negative = growth inhibition, hits mostly inhibitors | hit rate 12% among 420,000; note: nearly all actives have a fitted effect of over 55% in size
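Cell growth measured by CellTiter-Glo luminescence after a minimum 48 h, 37 C compound exposure with 20 nM CPT in Tdp1-knockout DT40 cells stably expressing hTDP1, seeded 400/well; qHTS titration format.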
VDR inhibitor – Inhibitors of the vitamin D receptor (VDR): qHTS. hit rate 0.93% among 400,000. VDR-SRC2-3 peptide fluorescence polarization, 2 h. Potency, µM, inactives show max response, negative = inhibition, actives largely listed as inhibitors. AID 504847, 2011. Vitamin D3 receptor (Homo sapiens), P11473
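Two reagent solutions held at 4 deg C in the dark were dispensed, compounds pinned at 23 nl, and the mixture incubated 2 h at room temperature. Read-out: fluorescence polarization of VDR–SRC2-3 peptide binding.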
PLK1 PBD block – qHTS for Inhibitors of PLK1-PDB (polo-like kinase 1 - polo-box domain): Primary Screen; AID 720504, 2013; Serine/threonine-protein kinase PLK1 (Homo sapiens), P53350; Potency, µM, inactives show max response, negative = inhibition, most hits filed as inhibitors; hit rate 2.8% among 360,000; Plk1 PBD binding of FITC phosphopeptide, fluorescence polarization; note: series mostly up to about 57 µM; nearly all actives have a fitted effect of over 65% in size
Target sequence (P53350 whole entry, looked up, the tested form may be a part): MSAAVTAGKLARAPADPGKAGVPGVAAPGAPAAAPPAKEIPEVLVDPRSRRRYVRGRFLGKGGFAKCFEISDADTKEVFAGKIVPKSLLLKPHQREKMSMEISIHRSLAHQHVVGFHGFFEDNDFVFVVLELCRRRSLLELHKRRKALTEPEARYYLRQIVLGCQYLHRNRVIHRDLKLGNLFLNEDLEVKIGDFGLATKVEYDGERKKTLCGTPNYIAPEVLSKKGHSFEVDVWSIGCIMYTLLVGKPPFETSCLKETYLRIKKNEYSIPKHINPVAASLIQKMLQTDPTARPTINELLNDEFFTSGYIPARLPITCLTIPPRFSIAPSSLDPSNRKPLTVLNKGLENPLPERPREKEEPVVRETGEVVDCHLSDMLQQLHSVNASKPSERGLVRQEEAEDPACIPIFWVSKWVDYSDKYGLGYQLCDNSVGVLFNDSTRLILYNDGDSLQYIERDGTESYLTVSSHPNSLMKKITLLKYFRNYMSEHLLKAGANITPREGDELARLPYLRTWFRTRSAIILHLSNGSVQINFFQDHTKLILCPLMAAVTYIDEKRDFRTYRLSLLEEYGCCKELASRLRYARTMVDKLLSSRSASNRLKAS
* marks the source's active call; other numbers are inactive results; ? = inconclusive; . = not tested or not shown; ! = not active in a repeat; [ ] = dose if it differs, or a comment. Calls come from the whole dose curve; as a rule, active = well fitted curve in the direction sought with a large enough effect; inconclusive = small, poorly fitted or top-dose-only effect, or another doubt; inactive = no such curve, though single readings can be large; an effect the other way counts as inactive or inconclusive. % is set by controls: 0 for no effect and ±100 for the full control effect; potency is the fitted concentration of half-maximal effect.

SMILES	GCN5L2 inh	DT40 TDP1 no CPT	TDP1 inh	TDP1 cell CPT	VDR inhibitor	PLK1 PBD block
Cc1cccc(-c2nc(NCCCN3CCOCC3)c3ccccc3n2)c1	-7.6%	?	-6.6%	18.4µM*	-11.3%	10.6%
CCc1nnc(NC(=O)/C=C/c2cccs2)s1	-0.6%	-24.4%	2.6%	-29.5%	15.5%	-3.5%
COc1cc(C(O)P(=O)(OCC(C)C)OCC(C)C)cc(OC)c1OC (configuration not stated)	-3.0%	?	3.1%	?	-8.4%	11.9µM*
CCNC(=O)C12CCC(C)(C(=O)O1)C2(C)C (configuration not stated)	-6.8%	-9.3%	2.4%	21.2%	-5.0%	-19.6%
OCCOCCN1CCN(C2=Nc3ccccc3Sc3ccccc32)CC1	?	18.8µM*!	3.1%	23.7µM*!	-11.0%	-17.2%
Cc1ccc(-c2nc3ccccc3o2)cc1NC(=S)NC(=O)/C=C/c1ccco1	-6.7%	2.91µM*	7.0%	2.91µM*	-9.0%	-11.1%
COc1cc(=O)n2c(c1C(=O)NC(C)c1ccco1)CCN(C(=O)c1ccc3c(c1)OCCO3)CC2 (configuration not stated)	.	-4.7%	.	-5.1%	.	.
CCCCNC(=O)COC(=O)c1ccc(NS(=O)(=O)c2ccc3c(c2)OCCO3)cc1	2.7%	-27.3%	8.8%	?	17.2%	1.7%
COc1cccc(CN2CCC(C(=O)NC(C)c3cccc4ccccc34)CC2)c1 (configuration not stated)	.	16.4µM*	.	23.1µM*	.	-8.7%
Cc1ccc(-n2nc3c(N4CCC(C(=O)NCc5cccc(F)c5)CC4)nnc(C)c3c2C)cc1	-4.5%	18.4µM*	39.8µM*	?	-11.9%	0.4%
